# Experimental data reported in PubChem BioAssay (EPA / NIEHS).
# Records with an inconclusive call do not appear. Calls of active or inactive are those of the source. Rule for the calls: active = hit-call score of the fitted dose curve at least 0.9, where 1 is the maximum; inconclusive = response in the unintended direction; inactive = score below 0.9.
# Assays:
# Adra2b (gene 24174) = Adra2b (gene 24174) (UniProt P19328); assay: NVS_GPCR_rmAdra2B: NovaScreen (NVS) G Protein-Coupled Receptor Assay for hybird cells Adrenergic, Alpha 2B Receptor (Adra2B) (AID 2283306)
# Sequence of Adra2b (gene 24174) (P19328 whole entry, looked up): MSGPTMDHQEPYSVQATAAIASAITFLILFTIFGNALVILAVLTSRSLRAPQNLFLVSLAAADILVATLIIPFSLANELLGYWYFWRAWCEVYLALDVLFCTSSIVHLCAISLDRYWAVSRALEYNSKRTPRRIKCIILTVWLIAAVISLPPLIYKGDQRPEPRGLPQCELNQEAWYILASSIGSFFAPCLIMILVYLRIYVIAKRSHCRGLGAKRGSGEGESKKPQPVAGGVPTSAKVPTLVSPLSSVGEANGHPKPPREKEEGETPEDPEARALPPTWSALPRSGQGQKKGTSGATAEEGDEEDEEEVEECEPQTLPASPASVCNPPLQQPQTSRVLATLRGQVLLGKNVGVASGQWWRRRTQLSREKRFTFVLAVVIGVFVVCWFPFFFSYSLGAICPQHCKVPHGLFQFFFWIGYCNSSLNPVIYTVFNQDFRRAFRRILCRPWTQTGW
# Method in brief: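 Radioligand filter-binding assay on membrane proteins from neuroglioma/blastoma hybrid cells (rodent), 1 h after dosing; scintillation counting, loss of signal vs DMSO. Primary screen in duplicate at 25 uM, actives then run in concentration series.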
# [1] = target: rat Neurokinin-1 Receptor (NK1), Tacr1 (gene 24807) (UniProt P14600); assay: NVS_GPCR_rNK1: NovaScreen (NVS) G Protein-Coupled Receptor Assay for rat Neurokinin-1 Receptor (NK1) (AID 2283309)
# Sequence of rat Neurokinin-1 Receptor (NK1), Tacr1 (gene 24807) (P14600 whole entry, looked up): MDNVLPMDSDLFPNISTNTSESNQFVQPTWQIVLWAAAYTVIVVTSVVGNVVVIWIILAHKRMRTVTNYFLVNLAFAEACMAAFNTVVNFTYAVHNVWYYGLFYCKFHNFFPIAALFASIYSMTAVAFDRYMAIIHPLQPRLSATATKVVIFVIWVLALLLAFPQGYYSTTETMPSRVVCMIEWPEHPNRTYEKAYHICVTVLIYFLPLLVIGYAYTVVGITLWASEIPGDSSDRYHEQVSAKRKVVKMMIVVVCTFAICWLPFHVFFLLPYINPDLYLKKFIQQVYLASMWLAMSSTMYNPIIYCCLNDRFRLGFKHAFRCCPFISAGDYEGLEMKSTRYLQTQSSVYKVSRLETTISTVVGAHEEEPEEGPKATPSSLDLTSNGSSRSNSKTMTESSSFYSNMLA
# Method in brief: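 Rat submaxillary gland membranes; radioligand displacement read by filter-based scintillation counting after 1 h. Primary screen in duplicate at 25 uM; actives retested in concentration series; loss of binding fitted versus DMSO.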
# [2] = target: rat Opioid Receptor, Non-selective Sodium (Na+) Binding, Oprm1 (gene 25601) (UniProt P33535); assay: NVS_GPCR_rOpiate_NonSelectiveNa: NovaScreen (NVS) G Protein-Coupled Receptor Assay for rat Opioid Receptor, Non-selective Sodium (Na+) Binding (AID 2283311)
# Sequence of rat Opioid Receptor, Non-selective Sodium (Na+) Binding, Oprm1 (gene 25601) (P33535 whole entry, looked up): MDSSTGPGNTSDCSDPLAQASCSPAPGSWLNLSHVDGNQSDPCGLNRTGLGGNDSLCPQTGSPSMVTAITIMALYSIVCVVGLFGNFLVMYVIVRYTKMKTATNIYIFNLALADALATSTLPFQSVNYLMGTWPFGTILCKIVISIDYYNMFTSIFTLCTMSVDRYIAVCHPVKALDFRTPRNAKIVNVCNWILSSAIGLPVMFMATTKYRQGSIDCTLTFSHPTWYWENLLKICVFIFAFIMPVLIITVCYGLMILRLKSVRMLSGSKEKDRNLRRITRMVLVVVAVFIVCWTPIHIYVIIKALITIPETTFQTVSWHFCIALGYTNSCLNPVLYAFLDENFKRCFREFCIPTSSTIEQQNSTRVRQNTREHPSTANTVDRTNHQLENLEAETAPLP
# Method in brief: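 Rat forebrain membranes, radioligand displacement with filter scintillation counting, 1.5 h incubation. Screened in duplicate at 25 µM; hits then run in concentration-response up to 50 µM; loss of binding fitted versus DMSO.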
# [3] = target: rat Vasopressin 1 Receptor (V1), Avpr1a (gene 25107) (UniProt P30560); assay: NVS_GPCR_rV1: NovaScreen (NVS) G Protein-Coupled Receptor Assay for rat Vasopressin 1 Receptor (V1) (AID 2283316)
# Sequence of rat Vasopressin 1 Receptor (V1), Avpr1a (gene 25107) (P30560 whole entry, looked up): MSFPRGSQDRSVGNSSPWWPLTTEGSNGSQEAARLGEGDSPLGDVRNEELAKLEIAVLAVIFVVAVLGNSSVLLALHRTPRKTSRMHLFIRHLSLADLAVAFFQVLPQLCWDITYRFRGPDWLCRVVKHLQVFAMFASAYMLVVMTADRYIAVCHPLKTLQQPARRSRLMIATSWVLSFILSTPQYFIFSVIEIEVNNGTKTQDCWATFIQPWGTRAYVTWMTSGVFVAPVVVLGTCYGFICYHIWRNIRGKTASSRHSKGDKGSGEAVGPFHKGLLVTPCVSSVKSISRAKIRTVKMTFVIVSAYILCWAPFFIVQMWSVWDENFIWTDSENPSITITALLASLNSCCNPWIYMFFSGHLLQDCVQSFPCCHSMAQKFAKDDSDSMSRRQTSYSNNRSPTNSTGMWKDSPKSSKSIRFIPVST
# Method in brief: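 Radioligand binding on rat liver membranes, 1.5 h incubation, filter-based scintillation counting. Single 25 uM screen in duplicate; chemicals meeting threshold (e.g. 30% inhibition) run in concentration-response up to 50 uM.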
# [4] = target: rat Neonicotinoid receptor (NNR), Chrna7 (gene 25302) (UniProt Q05941); assay: NVS_LGIC_rNNR_BungSens: NovaScreen (NVS) Ligand-Gated Ion Channel Assay for rat Neonicotinoid receptor (NNR) (AID 2283315)
# Sequence of rat Neonicotinoid receptor (NNR), Chrna7 (gene 25302) (Q05941 whole entry, looked up): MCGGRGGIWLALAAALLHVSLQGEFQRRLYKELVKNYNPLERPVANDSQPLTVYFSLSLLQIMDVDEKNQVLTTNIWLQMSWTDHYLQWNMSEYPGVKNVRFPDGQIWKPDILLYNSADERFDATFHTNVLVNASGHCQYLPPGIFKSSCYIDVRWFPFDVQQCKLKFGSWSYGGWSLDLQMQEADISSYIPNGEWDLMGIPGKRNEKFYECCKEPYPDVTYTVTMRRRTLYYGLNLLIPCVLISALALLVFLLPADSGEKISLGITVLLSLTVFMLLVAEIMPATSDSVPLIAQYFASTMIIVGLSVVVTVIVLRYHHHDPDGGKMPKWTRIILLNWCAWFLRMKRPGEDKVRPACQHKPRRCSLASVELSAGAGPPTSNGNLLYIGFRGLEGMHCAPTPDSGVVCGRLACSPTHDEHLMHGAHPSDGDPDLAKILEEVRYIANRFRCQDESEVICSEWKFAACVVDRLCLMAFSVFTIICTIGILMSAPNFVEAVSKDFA
# Method in brief: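 Radioligand displacement binding on rat cortical membranes, 2.5 h incubation, filtration and scintillation counting. Loss of specific binding fitted relative to DMSO.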
# [5] = target: rat Corticotropin Releasing Factor Receptor (CRF), Crhr1 (gene 58959) (UniProt P35353); assay: NVS_GPCR_rCRF: NovaScreen (NVS) G Protein-Coupled Receptor Assay for rat Corticotropin Releasing Factor Receptor (CRF) (AID 2283300)
# Sequence of rat Corticotropin Releasing Factor Receptor (CRF), Crhr1 (gene 58959) (P35353 whole entry, looked up): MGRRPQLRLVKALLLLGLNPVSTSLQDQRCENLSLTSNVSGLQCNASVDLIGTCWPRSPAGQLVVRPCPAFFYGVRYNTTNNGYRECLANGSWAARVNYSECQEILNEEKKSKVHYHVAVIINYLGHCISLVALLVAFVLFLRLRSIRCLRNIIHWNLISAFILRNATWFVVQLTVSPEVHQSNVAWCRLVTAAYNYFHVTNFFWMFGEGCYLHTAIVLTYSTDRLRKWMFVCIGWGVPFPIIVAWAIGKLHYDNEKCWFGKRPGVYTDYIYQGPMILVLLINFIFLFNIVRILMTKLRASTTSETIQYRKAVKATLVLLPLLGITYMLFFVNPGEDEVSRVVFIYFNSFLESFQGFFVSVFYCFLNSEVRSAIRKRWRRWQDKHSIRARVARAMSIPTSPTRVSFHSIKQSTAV
# Method in brief: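 Rat cortical membranes used as receptor source in a radioligand competitive displacement binding assay; scintillation read 2 h after dosing. Primary screen run in duplicate at 25 uM; loss of signal versus DMSO baseline indicates binding.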
# [6] = target: rat Somatostatin Receptor (SST), Sstr1 (gene 25033) (UniProt P28646); assay: NVS_GPCR_rSST: NovaScreen (NVS) G Protein-Coupled Receptor Assay for rat Somatostatin Receptor (SST) (AID 2283314)
# Method in brief: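 Rat forebrain membranes; radioligand displacement read by filter-based scintillation counting 1 h after dosing. Primary screen in duplicate at 25 uM. Actives (e.g., 30% inhibition) were rerun as concentration-response to 50 uM max and fitted against DMSO.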
# [7] = target: rat Neurotensin Receptor (NTS), Ntsr1 (gene 366274) (UniProt P20789); assay: NVS_GPCR_rNTS: NovaScreen (NVS) G Protein-Coupled Receptor Assay for rat Neurotensin Receptor (NTS) (AID 2283308)
# Sequence of rat Neurotensin Receptor (NTS), Ntsr1 (gene 366274) (P20789 whole entry, looked up): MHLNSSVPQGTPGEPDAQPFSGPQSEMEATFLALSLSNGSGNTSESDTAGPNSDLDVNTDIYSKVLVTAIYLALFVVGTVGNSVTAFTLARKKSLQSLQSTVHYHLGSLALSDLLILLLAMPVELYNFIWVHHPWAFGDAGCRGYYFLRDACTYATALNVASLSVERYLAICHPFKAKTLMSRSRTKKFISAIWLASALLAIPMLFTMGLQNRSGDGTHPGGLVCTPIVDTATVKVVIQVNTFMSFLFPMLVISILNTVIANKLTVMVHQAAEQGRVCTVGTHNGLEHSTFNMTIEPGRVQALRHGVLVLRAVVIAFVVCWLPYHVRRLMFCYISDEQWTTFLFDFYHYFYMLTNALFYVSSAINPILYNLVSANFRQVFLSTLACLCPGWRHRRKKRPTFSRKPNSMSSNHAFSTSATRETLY
# Method in brief: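 Rat forebrain membranes; radioligand binding with competitive displacement, read by filter-based scintillation counting 1 h after dosing. Primary screen in duplicate at 25 uM; actives (e.g., 30% inhibition) rerun in concentration-response up to 50 uM, loss-of-signal versus DMSO.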
# [8] = target: guinea pig Serotonin, 5-Hydroxytryptamine Receptor 4 (5HT4), HTR4 (gene 100135548) (UniProt O70528); assay: NVS_GPCR_g5HT4: NovaScreen (NVS) G Protein-Coupled Receptor Assay for guinea pig Serotonin, 5-Hydroxytryptamine Receptor 4 (5HT4) (AID 2283294)
# Sequence of guinea pig Serotonin, 5-Hydroxytryptamine Receptor 4 (5HT4), HTR4 (gene 100135548) (O70528 whole entry, looked up): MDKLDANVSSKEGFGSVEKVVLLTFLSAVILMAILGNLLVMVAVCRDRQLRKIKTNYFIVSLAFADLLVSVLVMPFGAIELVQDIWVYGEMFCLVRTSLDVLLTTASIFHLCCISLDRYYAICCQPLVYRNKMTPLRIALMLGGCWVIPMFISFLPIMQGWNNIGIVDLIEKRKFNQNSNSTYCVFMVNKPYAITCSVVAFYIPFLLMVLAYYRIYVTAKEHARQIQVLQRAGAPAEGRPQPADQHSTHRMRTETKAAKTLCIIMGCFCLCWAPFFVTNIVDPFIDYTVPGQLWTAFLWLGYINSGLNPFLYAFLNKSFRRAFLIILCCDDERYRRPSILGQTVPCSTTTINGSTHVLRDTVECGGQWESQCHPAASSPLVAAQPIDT
# Method in brief: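 Guinea pig striatal membranes; radioligand competitive displacement, filtration and scintillation counting after 1 h. Primary screen in duplicate at 25 uM; actives then tested in concentration series; loss of binding signal fitted relative to DMSO.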
# [9] = target: rat Adrenergic Receptor, Alpha 2 (Adra2), Non-selective Binding, Adra2a (gene 25083) (UniProt P22909); assay: NVS_GPCR_rAdra2_NonSelective: NovaScreen (NVS) G Protein-Coupled Receptor Assay for rat Adrenergic Receptor, Alpha 2 (Adra2), Non-selective Binding (AID 2283299)
# Method in brief: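 Rat cortical membranes, radioligand competitive displacement read by filter-based scintillation counting 1.25 hours after dosing. Primary screen in duplicate at 25 uM; actives followed up in concentration series.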
# [10] = target: rat Serotonin, 5-Hydroxytryptamine Receptor (5HT), Non-Selective Binding, Htr1a (gene 24473) (UniProt P19327); assay: NVS_GPCR_r5HT_NonSelective: NovaScreen (NVS) G Protein-Coupled Receptor Assay for rat Serotonin, 5-Hydroxytryptamine Receptor (5HT), Non-Selective Binding (AID 2283295)
# Sequence of rat Serotonin, 5-Hydroxytryptamine Receptor (5HT), Non-Selective Binding, Htr1a (gene 24473) (P19327 whole entry, looked up): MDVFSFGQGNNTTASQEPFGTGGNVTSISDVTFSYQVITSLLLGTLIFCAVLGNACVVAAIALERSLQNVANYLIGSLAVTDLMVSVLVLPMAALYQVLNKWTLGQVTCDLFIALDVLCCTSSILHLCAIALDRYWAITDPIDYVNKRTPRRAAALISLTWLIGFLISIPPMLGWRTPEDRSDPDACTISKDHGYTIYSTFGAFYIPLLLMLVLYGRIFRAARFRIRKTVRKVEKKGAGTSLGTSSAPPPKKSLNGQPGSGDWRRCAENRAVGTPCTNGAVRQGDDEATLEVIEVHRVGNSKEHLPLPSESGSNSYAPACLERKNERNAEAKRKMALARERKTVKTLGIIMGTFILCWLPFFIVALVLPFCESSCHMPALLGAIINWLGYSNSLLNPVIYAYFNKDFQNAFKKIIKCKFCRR
# Method in brief: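 Radioligand displacement on rat cortical membranes, 1 h incubation, filter-based scintillation counting. Primary duplicates at 25 uM, actives retested in concentration series; loss of signal fitted against DMSO as baseline.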
# [11] = target: rat Neurokinin-3 Receptor (NK3), Tacr3 (gene 24808) (UniProt P16177); assay: NVS_GPCR_rNK3: NovaScreen (NVS) G Protein-Coupled Receptor Assay for rat Neurokinin-3 Receptor (NK3) (AID 2283310)
# Sequence of rat Neurokinin-3 Receptor (NK3), Tacr3 (gene 24808) (P16177 whole entry, looked up): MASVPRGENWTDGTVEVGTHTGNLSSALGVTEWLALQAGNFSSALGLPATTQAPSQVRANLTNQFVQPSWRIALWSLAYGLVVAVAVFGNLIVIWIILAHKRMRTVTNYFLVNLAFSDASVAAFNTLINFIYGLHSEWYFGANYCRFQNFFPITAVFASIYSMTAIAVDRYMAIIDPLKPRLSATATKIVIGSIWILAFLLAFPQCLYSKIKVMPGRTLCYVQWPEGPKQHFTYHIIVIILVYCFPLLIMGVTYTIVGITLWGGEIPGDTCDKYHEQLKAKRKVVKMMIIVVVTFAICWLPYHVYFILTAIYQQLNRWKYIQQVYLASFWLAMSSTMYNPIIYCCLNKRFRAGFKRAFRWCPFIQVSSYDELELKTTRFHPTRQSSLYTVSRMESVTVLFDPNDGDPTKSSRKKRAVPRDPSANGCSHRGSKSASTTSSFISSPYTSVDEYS
# Method in brief: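 Rat cortical membranes; radioligand binding with filtration and scintillation counting, 2 h after dosing. Primary screen in duplicate at 25 uM, then concentration-response up to 50 uM; loss of binding signal relative to DMSO.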
# [12] = target: rat Gamma-Aminobutyric Acid Type B Receptor (GABBR), Gabbr1 (gene 81657) (UniProt Q9Z0U4); assay: NVS_GPCR_rGABBR: NovaScreen (NVS) G Protein-Coupled Receptor Assay for rat Gamma-Aminobutyric Acid Type B Receptor (GABBR) (AID 2283301)
# Method in brief: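 Radioligand displacement on rat cortical membranes, 1 h, filter-based scintillation counting. Primary screen at 25 uM in duplicate; compounds passing threshold re-tested in concentration-response up to 50 uM; loss of binding fitted against DMSO.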
# [13] = target: rat Adrenergic, Alpha 1A Receptor (Adra1A), Adra1a (gene 29412) (UniProt P43140); assay: NVS_GPCR_rAdra1A: NovaScreen (NVS) G Protein-Coupled Receptor Assay for rat Adrenergic, Alpha 1A Receptor (Adra1A) (AID 2283296)
# Sequence of rat Adrenergic, Alpha 1A Receptor (Adra1A), Adra1a (gene 29412) (P43140 whole entry, looked up): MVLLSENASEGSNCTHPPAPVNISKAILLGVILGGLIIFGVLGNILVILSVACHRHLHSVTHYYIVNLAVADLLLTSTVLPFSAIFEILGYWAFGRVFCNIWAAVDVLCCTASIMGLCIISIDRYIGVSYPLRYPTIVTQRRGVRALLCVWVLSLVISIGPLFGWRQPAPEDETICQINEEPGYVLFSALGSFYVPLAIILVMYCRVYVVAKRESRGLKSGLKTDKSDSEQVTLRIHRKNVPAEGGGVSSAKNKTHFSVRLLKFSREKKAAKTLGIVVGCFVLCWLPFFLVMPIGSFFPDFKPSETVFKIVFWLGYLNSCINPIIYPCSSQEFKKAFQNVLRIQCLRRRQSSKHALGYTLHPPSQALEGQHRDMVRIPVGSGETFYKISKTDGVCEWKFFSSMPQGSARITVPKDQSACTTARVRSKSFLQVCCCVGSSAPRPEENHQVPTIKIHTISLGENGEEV
# Method in brief: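 Rat cortical membranes pretreated with chlorethyl clonidine; competitive radioligand displacement, 1 h. Filter-based scintillation counting. Primary screen in duplicate at 25 uM, actives followed in concentration series.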
# [14] = system: rat Adrenergic, Alpha 1B Receptor (Adra1B), gene 24173; assay: NVS_GPCR_rAdra1B: NovaScreen (NVS) G Protein-Coupled Receptor Assay for rat Adrenergic, Alpha 1B Receptor (Adra1B) (AID 2283297)
# Method in brief: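 Rat liver membranes, radioligand displacement with filter-based scintillation detection, 1 h incubation. Primary screen in duplicate at 25 uM; actives retested in concentration series; activity relative to DMSO.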
smiles,measurement,setting,value
COc1ccc(C(=CC(=O)N2CCOCC2)c2ccc(Cl)cc2)cc1OC,AC50,Adra2b (gene 24174),11.7 µM (active)
same,outcome,[1],inactive
same,outcome,[2],inactive
same,AC50,[3],6.22 µM (active)
CCCOc1nn(C(=O)NS(=O)(=O)c2ccccc2C(=O)OC)c(=O)n1C,outcome,[4],inactive
CC(C)=CC1C(C(=O)OCN2C(=O)C3=C(CCCC3)C2=O)C1(C)C (centres undefined),outcome,[5],inactive
same,outcome,[6],inactive
C=C(C)[C@H]1Cc2c(ccc3c2O[C@@H]2COc4cc(OC)c(OC)cc4[C@@H]2C3=O)O1,outcome,[7],inactive
CC(C)[C@H](C(=O)O[C@H](C#N)c1cccc(Oc2ccccc2)c1)c1ccc(Cl)cc1,outcome,[8],inactive
same,outcome,[9],inactive
COc1cc(OC)nc(Sc2cccc(Cl)c2C(=O)O)n1,outcome,[10],inactive
CCOP(=O)(OCC)Oc1cc(C)nc(C(C)C)n1,outcome,[7],inactive
same,outcome,[1],inactive
same,outcome,[4],inactive
CCCOCC(=Nc1ccc(Cl)cc1C(F)(F)F)n1ccnc1,outcome,[8],inactive
same,outcome,[1],inactive
same,outcome,[11],inactive
CON=C(C(=O)OC)c1ccccc1CON=C(C)c1cccc(C(F)(F)F)c1,AC50,[3],11.1 µM (active)
CC1=NNC(=O)N(/N=C/c2cccnc2)C1,outcome,[7],inactive
COc1cccc(C(=O)NN(C(=O)c2cc(C)cc(C)c2)C(C)(C)C)c1C,AC50,[3],0.491 µM (active)
COP(=O)(NC(C)=O)SC (centres undefined),outcome,[12],inactive
C[Si](Cn1cncn1)(c1ccc(F)cc1)c1ccc(F)cc1,AC50,[13],16.9 µM (active)
same,AC50,[14],19.1 µM (active)
same,AC50,Adra2b (gene 24174),25 µM (active)
same,outcome,[1],inactive
same,outcome,[11],inactive
C#CC(C)(C)NC(=O)c1cc(Cl)cc(Cl)c1,outcome,[5],inactive
CCOP(=S)(OCC)Oc1cc(C)nc(C(C)C)n1,outcome,[7],inactive
CCc1cccc(C)c1N(C(=O)CCl)C(C)COC (centres undefined),AC50,[2],12.4 µM (active)
